# Measured values reported in the supplement of paper PMC3334620.
# Over roughly 33,000 sequences, “E-score (-0.5 to 0.5)” has its median near -0.04; the highest 2% begin near 0.36. This excerpt belongs to a sample that is enriched for the highest values.
# Biological target: T1, Hmlalpha2 (UniProt P0CY09)
# T1 sequence: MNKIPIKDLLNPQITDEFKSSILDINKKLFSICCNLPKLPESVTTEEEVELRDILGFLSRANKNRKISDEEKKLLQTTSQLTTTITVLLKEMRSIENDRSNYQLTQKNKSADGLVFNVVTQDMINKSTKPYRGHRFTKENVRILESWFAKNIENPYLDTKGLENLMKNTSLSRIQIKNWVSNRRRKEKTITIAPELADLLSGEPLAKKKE
# Test: PBM E-score (8-mer binding enrichment) (E-score (-0.5 to 0.5)); higher = stronger / more preferred TF binding
# Settings: protein concentration: 200 nM; construct: GST-full length
# Summary of the method: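 Universal all-10-mer Agilent arrays, double-stranded by primer extension on fresh or once-stripped slides, were probed with about 100-200 nM GST-tagged yeast transcription factors made by PURExpress. Fluorescent anti-GST detected bound protein, and masliner normalised the scans. E-scores from the Universal PBM Analysis Suite were given to each ungapped eight-base word pooled with its reverse complement.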
row,Sequence,PBM E-score
1,AACACATC,0.291
2,GGTGTTAA,0.361
3,CTGTTTAC,0.371
4,AGAGTGCA,-0.0981
5,CGGTGCGC,-0.279
6,GTGACACA,0.142
7,ACAGAAAT,0.107
8,TCCAAGCA,-0.164
9,AGTAGAAA,0.124
10,CATACATG,0.382
11,GTAACATA,0.355
12,AGTGGATG,-0.0671
13,AACTACGT,0.186
14,AAATTCCT,-0.135
15,AGATGCCA,-0.254
16,CTGGGAGA,-0.262
17,AGCATGTG,0.22
18,TAGTACAA,0.244
19,CACACACG,0.279
20,GTAAAAAA,0.286
21,CCCCGCAC,-0.201
22,ACCTTGTA,0.402
23,TAACACTA,0.316
24,CTGCGTAC,0.186
25,ACCTAGCC,-0.205

row,Sequence,PBM E-score
1,GACACGAA,0.2
2,CATCGGTA,-0.217
3,CTGGGGGA,-0.422
4,GGTTACAC,0.314
5,CACATAAA,0.259
6,TACATAAA,0.369
7,CCATATTA,0.063
8,ACCATGAT,-0.0585
9,ATACATAA,0.392
10,ATACACTA,0.149
11,ACTACGTG,0.144
12,AGTGTAAA,0.38
13,CTAATTAC,0.362
14,AACAACAG,0.108
15,CCCTACAC,0.247
16,TAACTACA,0.378
17,AAACACCG,0.196
18,AGGAGTGG,-0.145
19,CACACCGC,-0.0386
20,AACGATCT,-0.0798
21,CACGTTAG,0.113
22,TTACGCAA,0.391
23,CCGCGTTA,0.336
24,GTTATGTA,0.419
25,TCTTTAAA,0.0801

row,Sequence,PBM E-score
1,GTGTTAAC,0.462
2,AAACATAC,0.267
3,GAATGTAA,0.372
4,ACTACATC,0.275
5,GGCGTAAA,0.217
6,GTATTAGA,0.289
7,AGAGCTCC,-0.252
8,ATGGCAAG,-0.153
9,ATTGGTAG,0.0446
10,GGGTTGGA,-0.133
11,AAACAACC,0.168
12,ACGTAACC,0.22
13,ACTACAGA,0.119
14,TCATGAGA,0.0706
15,ATTCACCA,0.0468
16,AGAATAGC,-0.15
17,CCAACCCG,-0.242
18,CAAAATTC,0.15
19,CTGTCAAC,0.198
20,ACGATTAC,0.383
21,TACATGCA,0.438
22,CTCTACAC,0.368
23,GAATAACC,-0.0464
24,ATGTGTGC,-0.0456
25,TATCAAAA,0.173

row,Sequence,PBM E-score
1,ATCTACGA,0.014
2,CTTAAAAC,0.201
3,CCACCAGG,-0.268
4,TGCCTCCA,-0.233
5,GCAACACA,0.167
6,ACACGTAT,0.369
7,AAGTAATA,0.24
8,CCAACACA,0.248
9,GATTAACC,-0.108
10,CTATGTTC,0.252
11,ACTTGGAT,0.0128
12,GGTGGGGA,-0.0925
13,ATTAACTC,0.216
14,ACCTGAGG,-0.266
15,AGGAAGAC,-0.0908
16,CTTTGTAC,0.2
17,CCTCCCGC,-0.0916
18,AGTGTCAA,0.134
19,CCGATGTA,0.155
20,ATATGCTG,-0.0833
21,AACCCTGG,-0.204
22,CTACACCC,0.0904
23,ACCACGCT,-0.134
24,CTTCATTC,-0.149
25,ATCTACAC,0.45

row,Sequence,PBM E-score
1,ACGGGTTG,-0.15
2,ACTGCCCA,-0.0607
3,CTTTTACC,0.139
4,CATGTAGA,0.472
5,GTATTACA,0.403
6,ACACGCCG,0.274
7,AAATCCGG,-0.18
8,AACACTAT,0.231
9,TGGCGTAA,0.108
10,GCACAACA,0.187
11,ACACAACG,0.377
12,GCATGTTA,0.464
13,CGTGTTAA,0.481
14,CACACGAA,0.233
15,CCATGACC,-0.348
16,ACCACGTA,0.254
17,GGTTGAAC,0.081
18,ACTTGCCA,-0.0087
19,AGACTGGA,-0.0528
20,ACTACACT,0.253
21,ACAACTAC,0.225
22,AAATGTAT,0.277
23,CGTAGCAG,-0.129
24,CGACTTTA,0.134
25,CTGATTAA,0.141

row,Sequence,PBM E-score
1,CCATTCGA,-0.0609
2,AGTATGTC,0.201
3,TAACAAGA,0.377
4,AATTACAA,0.436
5,AGTCAACA,0.269
6,AAGACGAT,0.0721
7,AGTACACT,0.074
8,CTCACACA,0.114
9,ACCATGCA,0.106
10,CCTTTACG,0.223
11,CATGTTAG,0.422
12,TCTTAAGA,-0.132
13,AAAAAGGA,-0.00436
14,TAAGCAGA,0.00375
15,AGTGAACA,0.154
16,CCACGACC,-0.0888
17,CTACTACA,0.304
18,CGCCTGGC,-0.0832
19,CTACAAAA,0.0813
20,CCAATACA,0.313
21,CTACATCA,0.222
22,ATAATGTA,0.273
23,CGCGTGCA,-0.0161
24,CTAACACA,0.376
25,ATCTGAGC,-0.0204

row,Sequence,PBM E-score
1,AAGCGGGG,-0.0783
2,GGGGCCTA,-0.31
3,ACATGTAG,0.459
4,AGGAAACC,-0.0996
5,GTCGACCA,-0.0364
6,GGTTAACA,0.412
7,CGGGAAGC,-0.026
8,CATTACGA,0.214
9,CTATACAC,0.213
10,CCTAGGCG,-0.303
11,ACCTAGTC,-0.177
12,CCGGACAA,0.0112
13,GAACACGC,0.299
14,ACACGCAC,0.382
15,GGTGTGTA,0.423
16,AGCGAGTC,-0.136
17,TGTAAGAA,0.391
18,CGTGTACC,0.326
19,GAACAAGA,0.139
20,AACACGTA,0.41
21,AATTACGC,0.431
22,GGAAGCTA,-0.236
23,AGCTCCCA,-0.128
